The values that follow come from the antibiotic and cytotoxicity screens of Wong et al. (2023).

The structures appear in SMILES notation. Among all 39,000 compounds or so, about 3,300 (8.5%) were called active. For the sample, actives were picked, then their nearest neighbours and some compounds at random.

The experiment relates to HepG2. The experiment is described as follows: cytotoxicity call (relative viability < 0.9). The settings on record: 10 µM.
For the molecule `Cc1noc(C)c1S(=O)(=O)Nc1ccc2c(c1)CC(=O)N([C@H](C)CO)C[C@H](C)[C@H](CN(C)S(=O)(=O)c1ccc(Cl)cc1)O2`, the cytotoxicity call is “inactive”.
As to `O=C(NO)c1cn(-c2cccc(C(=O)N3CCC4(CC3)C(=O)NCN4c3ccccc3)c2)nn1`, the cytotoxicity call was “active”.
Take `COc1ccc(-c2cn3cc(C(=O)NCC(N)=O)nc3c(=O)n2CC2CC2)c(F)c1`: the cytotoxicity call was “inactive”.
Take `CC(=O)N[C@@H](CC(C)C)C(=O)O` [listing 2 of 2 here]: the cytotoxicity call is “inactive”.
Take `CCCNC(=O)N1C[C@H](O)COC[C@@H]2O[C@H](CC(=O)NCCCN3CCOCC3)CC[C@H]21`: the cytotoxicity call is “inactive”.
As for `CN1CCN(C(=O)C[C@@H]2C=C[C@H](NC(=O)Nc3ccccc3F)[C@H](CO)O2)CC1`, the cytotoxicity call was “inactive”.
On to `CC1CCN(C(=O)N2c3ccccc3Sc3ccccc32)CC1`, for which the cytotoxicity call is “inactive”.
In the case of `C[C@H]1CCCCO[C@H](CN(C)C(=O)Nc2ccc(C(F)(F)F)cc2)[C@@H](C)CN([C@@H](C)CO)C(=O)c2cc(NS(=O)(=O)c3ccc(Cl)cc3)ccc2O1`, the cytotoxicity call was “inactive”.
Take `CC(=O)N[C@@H](CC(C)C)C(=O)O` [listing 1 of 2 here]: the cytotoxicity call was “inactive”.
`CN(C)c1cc(NC(=O)CNC(C)(C)C)c(O)c2c1C[C@H]1C[C@H]3[C@H](N(C)C)C(=O)C(C(N)=O)=C(O)[C@@]3(O)C(=O)[C@H]1C2=O`: the cytotoxicity call is “inactive”.
Regarding `NC(=O)CCN1CCn2c1nc1ccccc12`, the cytotoxicity call is “inactive”.
As for `COc1ccc(C#Cc2cnc3c(c2)C(=O)N([C@H](C)CO)C[C@H](C)[C@@H](CN(C)C(=O)CN(C)C)O3)cc1`, the cytotoxicity call is “inactive”.
Regarding `C[C@H](CO)N1C[C@H](C)[C@H](CN(C)S(=O)(=O)c2ccc(F)cc2)Oc2c(NC(=O)c3cnccn3)cccc2C1=O`, the cytotoxicity call was “inactive”.
Consider `C[C@@H]1CN([C@H](C)CO)C(=O)Cc2cc(NS(=O)(=O)c3ccc(Cl)cc3)ccc2O[C@@H]1CN(C)Cc1ccc(Oc2ccccc2)cc1`, for which the cytotoxicity call was “active”.
For `CCS(=O)(=O)Nc1ccc2c(c1)C(=O)N(C)[C@@H]1CC[C@H](CC(=O)N3CCN(C)CC3)O[C@@H]1CO2` the value was “inactive”.
For `C[C@H](CO)N1C[C@H](C)[C@@H](CN(C)S(=O)(=O)c2ccc(F)cc2)Oc2ccc(NS(=O)(=O)c3cccs3)cc2CC1=O` the value was “inactive”; for `C=CC(=O)Nc1ccc([C@@H](CCc2ccc(OC)c(OC)c2)OC(=O)[C@@H]2CCCCN2C(=O)C(=O)C(C)(C)CC)cc1`, “inactive”; for `CN(Cc1cnc2nc(N)nc(N)c2n1)c1ccc(C(=O)N[C@@H](CCC(=O)O)C(=O)O)cc1`, “active”.
With `C[C@H]1CN([C@@H](C)CO)C(=O)c2cc(NC(=O)Nc3cccc4ccccc34)ccc2O[C@H]1CN(C)CC1CCCCC1`, the cytotoxicity call was “active”.
As for `O=C(C[C@@H]1C=C[C@@H](NC(=O)C2CC2)[C@H](CO)O1)NCCCN1CCOCC1`, the cytotoxicity call was “inactive”.
For `CCCCC(=O)OC1(C(=O)CO)C(C)CC2C3CCC4=CC(=O)C=CC4(C)C3(F)C(O)CC21C` (centres undefined) the value was “inactive”.
Turning to `Cc1noc(C)c1NC(=O)N(C)C[C@H]1Oc2ccc(NC(=O)NC(C)C)cc2CC(=O)N([C@H](C)CO)C[C@H]1C`, the cytotoxicity call was “inactive”.
`Cc1ccc(S(=O)(=O)N(C)C[C@@H]2OCCCC[C@H](C)Oc3ccc(NC(=O)Nc4ccccc4)cc3C(=O)N([C@@H](C)CO)C[C@H]2C)cc1`: the cytotoxicity call is “inactive”.
Regarding `C[C@H]1CCCCO[C@@H](CN(C)C(=O)Nc2ccc(C(F)(F)F)cc2)[C@@H](C)CN([C@@H](C)CO)C(=O)c2cc(NC(=O)c3ccccc3)ccc2O1`, the cytotoxicity call is “inactive”.
Regarding `C[C@@H]1CN([C@H](C)CO)C(=O)c2cccc(NS(C)(=O)=O)c2O[C@@H]1CN(C)S(=O)(=O)c1cccs1`, the cytotoxicity call is “inactive”.
Take `C[C@@H]1CCCCO[C@@H](CN(C)Cc2ccc(Cl)c(Cl)c2)[C@@H](C)CN([C@@H](C)CO)C(=O)c2cc(NC(=O)Nc3ccc(F)cc3)ccc2O1`: the cytotoxicity call is “active”.
With `CO[C@H]1CCCNC1`, the cytotoxicity call is “inactive”.
Take `C[C@@H]1CN([C@@H](C)CO)C(=O)c2cccc(NC(=O)Nc3cccc4ccccc34)c2O[C@@H]1CN(C)S(=O)(=O)c1ccc(Cl)cc1`: the cytotoxicity call was “inactive”.
As to `C[C@@H]1CN([C@H](C)CO)C(=O)c2cc(NC(=O)Nc3ccc(C(F)(F)F)cc3)ccc2O[C@@H](C)CCCCO[C@H]1CN(C)S(C)(=O)=O`, the cytotoxicity call was “active”.
For the molecule `C[C@@H]1CN([C@@H](C)CO)C(=O)c2cc(NC(=O)Nc3ccc(F)cc3)ccc2O[C@H]1CN(C)S(C)(=O)=O`, the cytotoxicity call was “inactive”.
Then `COc1ccc(S(=O)(=O)Nc2ccc3c(c2)CC(=O)N([C@H](C)CO)C[C@H](C)[C@@H](CN(C)Cc2ccc(Cl)c(Cl)c2)O3)cc1`, with “inactive”; and `C[C@H](CO)N1C[C@H](C)[C@H](CN(C)C(=O)Nc2ccc(C(F)(F)F)cc2)OCCCC[C@H](C)Oc2ccc(N(C)C)cc2C1=O`, with “inactive”.
In the case of `C[C@H]1CN([C@@H](C)CO)C(=O)c2cccc(NC(=O)CCCCCC(=O)Nc3ccccc3N)c2O[C@@H]1CN(C)Cc1ccc(Cl)c(Cl)c1`, the cytotoxicity call was “active”.
Turning to `C[C@@H]1CN([C@H](C)CO)S(=O)(=O)c2ccc(C#C[C@@H](C)O)cc2O[C@@H]1CN(C)C(=O)C1CCCCC1`, the cytotoxicity call is “inactive”.
On to `C[C@@H]1CN([C@@H](C)CO)C(=O)Cc2cc(NS(=O)(=O)c3cn(C)cn3)ccc2O[C@@H]1CN(C)Cc1ccc(C(=O)O)cc1`, for which the cytotoxicity call is “inactive”.
For `C[C@@H]1CCCCO[C@H](CN(C)Cc2ccccc2)[C@H](C)CN([C@H](C)CO)C(=O)c2cc(NC(=O)Nc3ccc(F)cc3)ccc2O1`, the cytotoxicity call is “inactive”.
On to `COc1ccc(CN(C)C[C@H]2OCCCC[C@@H](C)Oc3ccc(NC(=O)Nc4ccc(OC)cc4)cc3C(=O)N([C@@H](C)CO)C[C@@H]2C)cc1`, for which the cytotoxicity call is “inactive”.
Then `CO[C@H]1CN(C)C(=O)c2cc(NC(=O)C3CC3)ccc2OC[C@H](C)N(C(=O)CN2CCOCC2)C[C@H]1C`, with “inactive”; and `CN(C)C(=O)c1cccc(-c2cccc(-c3nc(C(=O)N4CCCCC4)cc4c3[C@H](CCO)N([S@@](=O)C(C)(C)C)C4)c2)c1`, with “inactive”; and `COc1ccc(S(=O)(=O)Nc2ccc3c(c2)[C@H]2C[C@H](CC(=O)NCC4CC4)O[C@@H](CO)[C@H]2O3)cc1`, with “inactive”.
Regarding `COc1ccccc1NC(=O)N(C)C[C@@H]1Oc2ncc(C#CCN(C)C)cc2C(=O)N([C@@H](C)CO)C[C@@H]1C`, the cytotoxicity call was “inactive”.
As to `COc1ccc(S(=O)(=O)N(C)C[C@H]2OCCCC[C@H](C)Oc3ccc(NC(=O)Nc4ccccc4)cc3C(=O)N([C@@H](C)CO)C[C@H]2C)cc1`, the cytotoxicity call was “inactive”.
Then `COCCNC(=O)C[C@H]1CC[C@H]2[C@@H](COC[C@H](O)CN2C(=O)Nc2ccc3c(c2)OCO3)O1`, with “inactive”; and `C[C@@H]1CCCCO[C@H](CN(C)Cc2ccc3c(c2)OCO3)[C@H](C)CN([C@H](C)CO)C(=O)c2cc(NC(=O)C3CCCCC3)ccc2O1`, with “active”.
